Compound activity deposited in PubChem by several laboratories.
rCAG RNA binder – binds r(CAG) RNA repeats; inhibition, % at 3 µM; 1.3% of 370,000 active; r(CAG) RNA repeat, TO-PRO-1 dye displacement fluorescence;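 active = inhibition above the plate cutoff, the mean of all test compounds on that plate plus 3 SD, cut at about 35% in these data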;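 note: 0% = DMSO alone and 100% = 100 µM mitoxantrone as full dye displacement; higher means more dye released from RNA so lower well fluorescence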
PG9 binder – PG9 antibody binding by small molecule; AID 624416; inhibition, % at 6.7 µM; 0.43% of 360,000 active; TR-FRET gp120-PG9 antibody binding; in the data active = inhibition above about 8.5%
LEDGF integ inh – blocks HIV-1 LEDGF/p75-dependent DNA integration. TR-FRET IN-LEDGF/p75 DNA integration, Eu/Cy5. inhibition, % at 3.7 µM. 0.64% of 370,000 active;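 active = inhibition above the screen-wide mean plus 3 SD, cut at about 13% in these data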;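 note: signal is the Cy5 over europium emission ratio at 671 and 618 nm; 0% = plate median of compound wells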
DNMT1 inh – blocks human DNA methyltransferase DNMT1 | P26358 | DNMT1 molecular beacon, Hinp1I cleavage, fluorescence | inhibition (reported as % activation of signal), % at 10 µM | 0.83% of 360,000 active | AID 588458; in the data active = inhibition above about 50%
MBD2 DNA inh – inhibitors of human MBD2 binding to methylated oligonucleotide; Q9UBB5; TR-FRET; inhibition, % at 4.4 µM; 0.31% of 370,000 active; AID 686964; in the data active = inhibition above about 13%
UHRF1 binding – human UHRF1 methylated DNA binding inhibitors; Q96T88; UHRF1 binding to methylated oligo, TR-FRET; inhibition, % at 4.4 µM; 0.75% of 370,000 active; AID 687016;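 note: UHRF1 SRA domain binding a hemimethylated CpG hairpin DNA probe; 0% = median of test compound wells and 100% = reference inhibitor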
rCAG bind conf – r(CAG) RNA repeat binding, confirmation; AID 652065; TO-PRO-1 dye displacement fluorescence; inhibition, % at 3 µM; shares compounds with rCAG RNA binder; 70% of 4,300 active;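 active = inhibition above a per-plate cutoff, the mean inhibition of sample wells plus 3 SD, cut at about 35% in these data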;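 note: loss of TO-PRO-1 fluorescence as compound displaces dye from 1x1 AA loop RNA; 0% = DMSO only wells and 100% = 100 µM mitoxantrone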
DNA CAG counter – DNA CAG dye complex inhibition counter-screen; shares compounds with rCAG RNA binder; d(CAG) DNA oligo TO-PRO-1 dye displacement, fluorescence; inhibition, % at 3 µM; 94% of 4,300 active;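 active = inhibition above its plate's cutoff, the mean test-well inhibition plus 3 SD, cut at about 4.8% in these data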;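 note: 0% = DNA dye mix with DMSO and 100% = 100 µM mitoxantrone; hits displace the dye from DNA and so lower well fluorescence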
UHRF1 ctr MBD2 – counter-screen for MBD2 inhibitors: human UHRF1 methylated DNA binding inhibitors; 25% of 1,000 active; shares compounds with MBD2 DNA inh; inhibition, % at 4.4 µM; UHRF1 binding to methylated oligonucleotide, TR-FRET; AID 720530;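 note: UHRF1 SRA domain binding a labeled hemimethylated CpG hairpin DNA; 0% = vehicle only and 100% = reference inhibitor with vehicle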
MBD2 confirm – MBD2-DBD methyl-DNA binding inhibition, TR-FRET confirmation; shares compounds with MBD2 DNA inh; inhibition, % at 4.4 µM; 26% of 1,000 active; TR-FRET MBD2-DBD binding to methylated oligonucleotide; in the data active = inhibition above about 14%
IN multimer act – counter-screen for LEDGF/p75 integration inhibitors: HIV-1 integrase multimerization activators | shares compounds with LEDGF integ inh | TR-FRET HIV-1 integrase multimerization, biochemical | activation, % at 7.7 µM | 17% of 2,000 active | AID 1053131; in the data active = activation above about 8.9%
TRFRET interf – counter-screen for LEDGF/p75 integration inhibitors: TR-FRET optical interference; shares compounds with LEDGF integ inh; 2,000 tested, under 10 active; inhibition, % at 7.7 µM; TR-FRET optical interference counterscreen, HIV-1 IN multimerization;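 active = inhibition above the mean over all tested compounds plus 3 SD, which no compound reached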;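 note: 0% = integrase with antibodies and DMSO and 100% = antibodies without integrase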
IN-LEDGF confirm – confirmation of HIV-1 LEDGF/p75-dependent integration inhibitors; shares compounds with LEDGF integ inh; TR-FRET LEDGF/p75-dependent HIV-1 integration, biochemical; inhibition, % at 3.7 µM; 36% of 2,000 active; in the data active = inhibition above about 14%
Active calls of the source: *; i = inactive; x = not tested or not shown. Sampled rows, rich in hits. Any-hit rate of the full collection: about 3.5%. Cut-off read from the data, not from the text of the source, unless noted: active = inhibition above about 21%; inactive = the rest.

SMILES	rCAG RNA binder	PG9 binder	LEDGF integ inh	DNMT1 inh	MBD2 DNA inh	UHRF1 binding	rCAG bind conf	DNA CAG counter	IN multimer act	TRFRET interf	IN-LEDGF confirm	others
C[C@H]1CN([C@@H](C)CO)C(=O)CCCn2nncc2CO[C@H]1CN(C)C(=O)Nc1cccc(Oc2ccccn2)c1	0	-3	-1	5	-4	0	x	x	x	x	x
O=C(Nc1ccc(N2CCN(Cc3ccccc3Cl)CC2)cc1)c1cccnc1	-5	0	-3	0	15*	0	x	x	x	x	x	UHRF1 ctr MBD2=6;MBD2 confirm=4
Cc1cccc(CN2CCN(C3CN(Cc4cn(Cc5cccc(C(F)(F)F)c5)nn4)S(=O)(=O)C3)CC2)c1 (configuration not stated)	-1	0	3	x	14*	18	x	x	x	x	x	UHRF1 ctr MBD2=7;MBD2 confirm=11
Cc1[nH]n(-c2ccccc2)c(=O)c1Sc1ccc(Cl)cc1	4	0	-1	-12	-2	-5	x	x	x	x	x
O=C1C2CC3N1CCC31c3ccccc3-n3c1c2ccc3=O (configuration not stated)	0	-1	4	2	2	9	x	x	x	x	x
Cc1cccc(NC(=O)CN2C(=O)N/C(=C\c3ccccc3OCc3ccc(C(=O)O)cc3)C2=O)c1	61*	-1	17*	0	3	1	67*	31*	-3	14	8
C=C1c2cccc(O)c2C(=O)C2C(=O)[C@]3(O)C(=O)C(C(N)=O)C(=O)[C@@H](N(C)C)[C@@H]3[C@@H](O)[C@H]12 (some centres not stated)	85*	0	86*	94*	90*	96*	28	10*	37*	-131	52*	UHRF1 ctr MBD2=11;MBD2 confirm=7
CC1=C(C(=O)OC(C)C)C(c2ccco2)NC(=O)N1 (configuration not stated)	4	-1	4	38	-3	-1	x	x	x	x	x
O=C(COC(=O)c1ccc2ccccc2n1)Nc1ccccc1Br	2	-2	-3	-4	-1	0	x	x	x	x	x
O=C(CC1C(=O)NCCN1C(=O)c1ccccc1)Nc1cc(Cl)ccc1Cl (configuration not stated)	-1	1	1	0	7	2	x	x	x	x	x
O=C1NC(=Nc2ccccc2)S/C1=C\C=C\c1ccco1	69*	-3	34*	93*	4	13	62*	30*	16*	-57	58*
CCCSc1nc2cc(C)c(C)cc2n1CC(O)CO (configuration not stated)	-2	-2	-4	-5	0	2	x	x	x	x	x
COc1ccccc1OCC(=O)N/N=C/C=C/c1ccc([N+](=O)[O-])o1	36*	-5	38*	13	9	35*	34	17*	11*	-57	46*
CCOc1ccc(N(CC(=O)NCCSCc2ccco2)S(=O)(=O)c2ccc(C)cc2)cc1	-3	0	-3	5	-1	3	x	x	x	x	x
CCOC(=O)C1=C(N)n2c(s/c(=C\c3ccco3)c2=O)=C(C(=O)OC(C)C)C1c1ccco1 (configuration not stated)	40*	2	51*	1	12	21*	16	7.1*	2	-6	-1
Nc1cccc2c(=O)[nH][nH]c(=O)c12	2	-3	i	4	-8	-1	x	x	x	x	x
